Assay results: ChEMBL document CHEMBL1961873, “Compounds: GSK PKIS; Assays: Nanosyn kinase panel” (2012)

Assays:
[1] = biological target: Tyrosine-protein kinase Fer (Homo sapiens) (UniProt P16591); details: at 1 µM
[2] = biological target: Tyrosine-protein kinase Fes/Fps (Homo sapiens) (UniProt P07332); details: at 0.1 µM
[3] = biological target: Tyrosine-protein kinase Fes/Fps (Homo sapiens) (UniProt P07332); details: at 1 µM
[4] = biological target: Fibroblast growth factor receptor 1 (Homo sapiens) (UniProt P11362); details: at 0.1 µM
[5] = biological target: Fibroblast growth factor receptor 1 (Homo sapiens) (UniProt P11362); details: at 1 µM
[6] = biological target: Fibroblast growth factor receptor 2 (Homo sapiens) (UniProt P21802); details: at 0.1 µM
[7] = biological target: Fibroblast growth factor receptor 2 (Homo sapiens) (UniProt P21802); details: at 1 µM
[8] = biological target: Fibroblast growth factor receptor 3 (Homo sapiens) (UniProt P22607); details: at 0.1 µM
[9] = biological target: Fibroblast growth factor receptor 3 (Homo sapiens) (UniProt P22607); details: at 1 µM
[10] = biological target: Fibroblast growth factor receptor 4 (Homo sapiens) (UniProt P22455); details: at 0.1 µM
[11] = biological target: Fibroblast growth factor receptor 4 (Homo sapiens) (UniProt P22455); details: at 1 µM
[12] = biological target: Tyrosine-protein kinase Fgr (Homo sapiens) (UniProt P09769); details: at 0.1 µM
[13] = biological target: Tyrosine-protein kinase Fgr (Homo sapiens) (UniProt P09769); details: at 1 µM
[14] = biological target: Vascular endothelial growth factor receptor 1 (Homo sapiens) (UniProt P17948); details: at 0.1 µM
[15] = biological target: Vascular endothelial growth factor receptor 1 (Homo sapiens) (UniProt P17948); details: at 1 µM
[16] = biological target: Receptor-type tyrosine-protein kinase FLT3 (Homo sapiens) (UniProt P36888); details: at 0.1 µM
[17] = biological target: Receptor-type tyrosine-protein kinase FLT3 (Homo sapiens) (UniProt P36888); details: at 1 µM
[18] = system: T1, Receptor-type tyrosine-protein kinase FLT3 (Homo sapiens), P36888 [D835Y]; details: at 0.1 µM
T1 sequence (whole entry): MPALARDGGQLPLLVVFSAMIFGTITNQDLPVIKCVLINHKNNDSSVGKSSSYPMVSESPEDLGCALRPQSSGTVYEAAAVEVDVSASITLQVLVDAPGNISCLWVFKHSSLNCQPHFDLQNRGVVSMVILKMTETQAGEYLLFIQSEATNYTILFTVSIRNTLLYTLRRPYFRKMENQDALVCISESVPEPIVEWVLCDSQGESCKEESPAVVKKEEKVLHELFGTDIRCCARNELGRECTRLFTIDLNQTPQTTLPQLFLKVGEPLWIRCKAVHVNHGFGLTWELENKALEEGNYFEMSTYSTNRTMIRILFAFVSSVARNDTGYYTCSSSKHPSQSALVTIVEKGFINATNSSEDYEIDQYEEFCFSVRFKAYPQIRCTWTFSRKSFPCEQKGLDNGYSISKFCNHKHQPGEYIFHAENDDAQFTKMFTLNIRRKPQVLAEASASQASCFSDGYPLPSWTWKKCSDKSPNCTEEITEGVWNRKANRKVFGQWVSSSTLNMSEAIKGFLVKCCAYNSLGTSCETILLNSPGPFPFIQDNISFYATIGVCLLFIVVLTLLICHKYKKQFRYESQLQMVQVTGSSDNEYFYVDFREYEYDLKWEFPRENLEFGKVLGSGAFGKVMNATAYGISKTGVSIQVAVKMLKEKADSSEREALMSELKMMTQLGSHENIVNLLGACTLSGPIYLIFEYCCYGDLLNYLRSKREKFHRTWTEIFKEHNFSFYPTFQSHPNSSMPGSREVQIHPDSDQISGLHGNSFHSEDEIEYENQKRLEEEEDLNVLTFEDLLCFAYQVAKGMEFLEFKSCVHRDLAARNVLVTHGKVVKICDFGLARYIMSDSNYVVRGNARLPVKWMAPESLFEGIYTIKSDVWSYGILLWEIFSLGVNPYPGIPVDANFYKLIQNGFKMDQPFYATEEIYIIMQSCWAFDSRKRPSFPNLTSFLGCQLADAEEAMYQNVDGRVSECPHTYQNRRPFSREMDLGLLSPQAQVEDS

[19] = biological target: Non-receptor tyrosine-protein kinase TYK2 (Homo sapiens) (UniProt P29597); details: at 1 µM;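 also: values are mean percent inhibition of TYK2 kinase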
[20] = biological target: T2, Tyrosine-protein kinase receptor TYRO3 (Homo sapiens) (UniProt Q06418); details: at 0.1 µM;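 also: reported percentages are averaged inhibition values of TYRO3 kinase activity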
T2 sequence (whole entry): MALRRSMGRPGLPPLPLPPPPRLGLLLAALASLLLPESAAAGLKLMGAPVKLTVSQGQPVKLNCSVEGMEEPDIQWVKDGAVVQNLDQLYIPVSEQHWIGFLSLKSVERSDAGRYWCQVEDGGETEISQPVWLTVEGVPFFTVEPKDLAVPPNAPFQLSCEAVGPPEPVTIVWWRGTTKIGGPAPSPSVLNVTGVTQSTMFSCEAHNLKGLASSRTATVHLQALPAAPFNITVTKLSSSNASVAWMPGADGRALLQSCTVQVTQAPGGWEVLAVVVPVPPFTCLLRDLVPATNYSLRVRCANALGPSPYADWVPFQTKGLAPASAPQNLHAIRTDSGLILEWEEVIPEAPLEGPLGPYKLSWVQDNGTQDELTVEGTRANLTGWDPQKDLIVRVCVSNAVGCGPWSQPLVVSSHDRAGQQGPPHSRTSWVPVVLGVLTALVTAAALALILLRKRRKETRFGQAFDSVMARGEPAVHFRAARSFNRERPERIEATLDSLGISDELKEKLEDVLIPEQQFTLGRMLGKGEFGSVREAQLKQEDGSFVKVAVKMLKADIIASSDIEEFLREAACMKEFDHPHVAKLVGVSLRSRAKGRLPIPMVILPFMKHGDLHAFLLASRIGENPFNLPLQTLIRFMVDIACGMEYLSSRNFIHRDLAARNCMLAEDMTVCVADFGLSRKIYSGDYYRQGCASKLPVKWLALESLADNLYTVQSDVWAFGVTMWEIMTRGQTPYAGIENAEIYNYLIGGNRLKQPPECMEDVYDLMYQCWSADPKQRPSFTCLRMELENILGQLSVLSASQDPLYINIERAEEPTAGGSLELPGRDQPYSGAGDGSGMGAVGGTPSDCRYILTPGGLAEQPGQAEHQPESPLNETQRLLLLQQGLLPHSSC

Chain of Vascular endothelial growth factor receptor 1 (Homo sapiens) (P17948 whole entry): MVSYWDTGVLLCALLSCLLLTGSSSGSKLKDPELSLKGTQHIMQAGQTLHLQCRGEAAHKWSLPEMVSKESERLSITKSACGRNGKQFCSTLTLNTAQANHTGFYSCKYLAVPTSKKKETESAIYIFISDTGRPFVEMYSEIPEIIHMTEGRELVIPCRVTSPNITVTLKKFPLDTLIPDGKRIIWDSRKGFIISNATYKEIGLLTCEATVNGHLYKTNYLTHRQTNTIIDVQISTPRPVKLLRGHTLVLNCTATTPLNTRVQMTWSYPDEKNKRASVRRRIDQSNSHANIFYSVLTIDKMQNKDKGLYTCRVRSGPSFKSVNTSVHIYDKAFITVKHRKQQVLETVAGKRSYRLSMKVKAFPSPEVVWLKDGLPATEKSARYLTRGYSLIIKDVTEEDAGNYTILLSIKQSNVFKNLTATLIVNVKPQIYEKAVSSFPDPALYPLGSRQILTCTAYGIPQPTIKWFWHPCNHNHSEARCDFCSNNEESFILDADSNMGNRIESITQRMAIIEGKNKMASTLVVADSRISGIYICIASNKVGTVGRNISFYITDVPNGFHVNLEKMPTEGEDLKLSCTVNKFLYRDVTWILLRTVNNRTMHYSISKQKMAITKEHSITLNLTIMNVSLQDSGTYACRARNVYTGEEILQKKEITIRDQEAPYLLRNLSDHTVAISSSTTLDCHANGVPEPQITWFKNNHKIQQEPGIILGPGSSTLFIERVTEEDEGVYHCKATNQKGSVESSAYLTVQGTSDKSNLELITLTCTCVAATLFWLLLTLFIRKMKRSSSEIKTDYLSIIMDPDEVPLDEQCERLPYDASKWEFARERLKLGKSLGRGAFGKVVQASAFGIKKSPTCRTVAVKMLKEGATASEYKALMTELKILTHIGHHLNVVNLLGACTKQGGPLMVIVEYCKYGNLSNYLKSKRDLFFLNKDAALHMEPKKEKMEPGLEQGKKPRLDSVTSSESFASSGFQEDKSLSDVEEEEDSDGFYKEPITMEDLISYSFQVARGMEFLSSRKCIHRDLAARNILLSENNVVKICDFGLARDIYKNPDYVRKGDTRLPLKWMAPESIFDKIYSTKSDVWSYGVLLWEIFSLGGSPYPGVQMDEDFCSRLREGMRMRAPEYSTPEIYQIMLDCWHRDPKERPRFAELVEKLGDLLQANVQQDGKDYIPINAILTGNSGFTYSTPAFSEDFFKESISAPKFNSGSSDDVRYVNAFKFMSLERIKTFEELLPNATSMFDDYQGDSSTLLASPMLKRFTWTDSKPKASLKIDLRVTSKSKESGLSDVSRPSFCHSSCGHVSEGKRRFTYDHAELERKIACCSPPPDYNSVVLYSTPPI
Chain of Fibroblast growth factor receptor 2 (Homo sapiens) (P21802 22-821 limits assumed): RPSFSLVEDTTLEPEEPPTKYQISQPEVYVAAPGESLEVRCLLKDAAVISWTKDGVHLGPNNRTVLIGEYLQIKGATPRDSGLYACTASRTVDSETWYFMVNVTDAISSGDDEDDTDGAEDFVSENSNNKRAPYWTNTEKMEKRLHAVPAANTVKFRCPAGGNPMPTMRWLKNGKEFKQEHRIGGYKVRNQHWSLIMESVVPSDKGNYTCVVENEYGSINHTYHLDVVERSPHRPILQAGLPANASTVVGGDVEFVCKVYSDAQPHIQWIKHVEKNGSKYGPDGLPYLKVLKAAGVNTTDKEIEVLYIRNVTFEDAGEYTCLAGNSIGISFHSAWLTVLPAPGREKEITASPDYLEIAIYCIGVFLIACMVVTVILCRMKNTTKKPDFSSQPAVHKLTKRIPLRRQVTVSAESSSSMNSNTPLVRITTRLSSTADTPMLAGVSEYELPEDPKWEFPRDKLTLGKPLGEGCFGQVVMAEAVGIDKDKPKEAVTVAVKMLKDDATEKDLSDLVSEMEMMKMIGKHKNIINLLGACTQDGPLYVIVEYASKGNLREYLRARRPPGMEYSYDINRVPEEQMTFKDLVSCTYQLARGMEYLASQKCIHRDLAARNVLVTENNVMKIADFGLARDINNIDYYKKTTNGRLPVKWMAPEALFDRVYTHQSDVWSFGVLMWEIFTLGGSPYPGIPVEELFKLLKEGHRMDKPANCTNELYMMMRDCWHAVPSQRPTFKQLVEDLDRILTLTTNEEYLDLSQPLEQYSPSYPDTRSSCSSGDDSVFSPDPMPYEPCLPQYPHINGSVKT
Chain of Tyrosine-protein kinase Fgr (Homo sapiens) (P09769 2-529 limits assumed): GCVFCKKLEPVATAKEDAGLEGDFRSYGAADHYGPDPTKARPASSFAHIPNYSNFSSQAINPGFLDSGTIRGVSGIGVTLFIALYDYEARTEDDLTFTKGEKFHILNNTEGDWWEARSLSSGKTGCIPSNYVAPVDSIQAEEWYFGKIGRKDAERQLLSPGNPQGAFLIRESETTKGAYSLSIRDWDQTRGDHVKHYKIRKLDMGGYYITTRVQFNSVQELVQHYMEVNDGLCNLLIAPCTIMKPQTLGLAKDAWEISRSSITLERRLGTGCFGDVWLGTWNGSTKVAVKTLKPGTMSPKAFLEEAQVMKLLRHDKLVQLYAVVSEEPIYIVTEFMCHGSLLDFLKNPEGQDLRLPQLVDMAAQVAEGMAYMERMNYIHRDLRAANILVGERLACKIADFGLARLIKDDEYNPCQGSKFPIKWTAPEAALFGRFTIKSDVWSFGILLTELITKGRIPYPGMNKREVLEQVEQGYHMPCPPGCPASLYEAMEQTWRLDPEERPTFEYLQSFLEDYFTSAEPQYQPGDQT
Chain of Non-receptor tyrosine-protein kinase TYK2 (Homo sapiens) (P29597 whole entry): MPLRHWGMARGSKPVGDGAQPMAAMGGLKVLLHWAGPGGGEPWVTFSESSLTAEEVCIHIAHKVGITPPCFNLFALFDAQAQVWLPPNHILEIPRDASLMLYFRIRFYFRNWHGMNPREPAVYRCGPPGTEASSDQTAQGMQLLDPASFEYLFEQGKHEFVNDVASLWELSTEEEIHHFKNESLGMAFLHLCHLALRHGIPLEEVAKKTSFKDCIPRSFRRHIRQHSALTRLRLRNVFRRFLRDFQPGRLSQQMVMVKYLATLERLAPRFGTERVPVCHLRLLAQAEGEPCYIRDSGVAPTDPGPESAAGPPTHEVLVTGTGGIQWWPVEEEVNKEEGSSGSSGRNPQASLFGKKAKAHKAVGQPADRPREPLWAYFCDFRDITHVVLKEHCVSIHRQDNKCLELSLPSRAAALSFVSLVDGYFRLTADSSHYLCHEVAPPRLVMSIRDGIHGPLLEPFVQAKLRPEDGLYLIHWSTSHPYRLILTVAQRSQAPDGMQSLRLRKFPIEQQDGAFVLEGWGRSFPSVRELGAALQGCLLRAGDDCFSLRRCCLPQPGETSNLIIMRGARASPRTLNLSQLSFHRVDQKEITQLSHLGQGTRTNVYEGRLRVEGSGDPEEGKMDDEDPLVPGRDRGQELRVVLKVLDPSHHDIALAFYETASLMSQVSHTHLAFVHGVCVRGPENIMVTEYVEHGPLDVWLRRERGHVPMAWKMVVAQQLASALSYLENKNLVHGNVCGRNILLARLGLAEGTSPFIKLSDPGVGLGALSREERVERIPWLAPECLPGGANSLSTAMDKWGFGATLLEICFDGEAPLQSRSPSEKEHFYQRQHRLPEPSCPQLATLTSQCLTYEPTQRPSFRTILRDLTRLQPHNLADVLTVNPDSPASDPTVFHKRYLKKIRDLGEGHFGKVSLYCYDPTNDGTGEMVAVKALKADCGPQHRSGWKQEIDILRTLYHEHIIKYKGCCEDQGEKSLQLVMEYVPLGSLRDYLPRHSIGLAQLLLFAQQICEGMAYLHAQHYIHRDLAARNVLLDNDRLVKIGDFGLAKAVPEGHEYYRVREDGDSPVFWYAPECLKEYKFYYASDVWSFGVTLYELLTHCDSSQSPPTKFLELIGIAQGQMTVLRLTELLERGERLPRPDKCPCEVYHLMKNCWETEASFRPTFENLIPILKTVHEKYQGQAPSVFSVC
Chain of Fibroblast growth factor receptor 4 (Homo sapiens) (P22455 22-802 limits assumed): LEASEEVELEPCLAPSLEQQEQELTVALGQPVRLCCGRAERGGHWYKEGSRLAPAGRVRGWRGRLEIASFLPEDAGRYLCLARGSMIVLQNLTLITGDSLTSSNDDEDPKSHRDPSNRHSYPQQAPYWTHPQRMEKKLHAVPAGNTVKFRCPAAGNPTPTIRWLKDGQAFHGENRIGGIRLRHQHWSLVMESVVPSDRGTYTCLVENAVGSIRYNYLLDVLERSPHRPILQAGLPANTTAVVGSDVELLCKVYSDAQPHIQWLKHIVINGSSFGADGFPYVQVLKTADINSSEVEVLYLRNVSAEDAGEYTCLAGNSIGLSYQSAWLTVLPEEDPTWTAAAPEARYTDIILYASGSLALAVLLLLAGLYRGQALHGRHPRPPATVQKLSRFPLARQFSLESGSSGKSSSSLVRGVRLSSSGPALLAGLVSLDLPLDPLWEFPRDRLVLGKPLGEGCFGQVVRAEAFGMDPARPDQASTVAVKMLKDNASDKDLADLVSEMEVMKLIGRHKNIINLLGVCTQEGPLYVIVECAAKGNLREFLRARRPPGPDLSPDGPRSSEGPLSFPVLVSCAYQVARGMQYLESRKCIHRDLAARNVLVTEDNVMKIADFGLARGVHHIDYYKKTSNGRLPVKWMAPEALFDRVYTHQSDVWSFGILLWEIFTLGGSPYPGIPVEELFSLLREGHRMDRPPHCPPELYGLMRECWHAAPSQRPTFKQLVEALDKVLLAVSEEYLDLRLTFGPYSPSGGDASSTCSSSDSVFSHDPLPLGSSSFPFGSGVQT

Structure (SMILES)	inhibition [1]	inhibition [2]	inhibition [3]	inhibition [4]	inhibition [5]	inhibition [6]	inhibition [7]	inhibition [8]	inhibition [9]	inhibition [10]	inhibition [11]	inhibition [12]	inhibition [13]	inhibition [14]	inhibition [15]	inhibition [16]	inhibition [17]	inhibition [18]	inhibition [19]	inhibition [20]
COc1cc(C=NNc2ncnc3c2cnn3Cc2ccccc2)ccc1O	4.33%	-4.54%	-3.75%	-3.93%	-5.25%	-7.09%	-2.01%	-3.23%	-2.85%	-3.36%	4.03%	11.8%	52.1%	-1.46%	1.82%	-1.99%	-1.02%	-4.43%	-1.56%	-1.07%
Cc1cc(-c2ccco2)cc(C)c1/C=C/c1cncc(-c2nn[nH]n2)c1	7.85%	1.75%	1.63%	-0.88%	2.5%	1.69%	1.54%	-0.36%	3.17%	1.4%	1.04%	3.13%	6.29%	-0.74%	1.77%	1.31%	1.79%	-3.95%	2.63%	0.37%
COc1cccc(COc2cc(-n3cnc4ccccc43)sc2C(N)=O)c1	3.72%	0.11%	0.56%	-3.37%	-0.23%	-0.92%	3.02%	-1.31%	0.24%	-1.48%	1.25%	1.93%	1.54%	-2.33%	-0.83%	-1.3%	-4.17%	-9.33%	-0.53%	-0.84%
CCn1c(-c2nonc2N)nc2c(C#CCN)ncc(OCCCN)c21	6.76%	-1.95%	-1.62%	-2.75%	2.12%	-1.49%	0.4%	-4.55%	-3.83%	-2.34%	0.77%	5.41%	1.7%	0.25%	0.93%	1.97%	0.52%	2.12%	5.33%	-0.44%
CCn1c(-c2nonc2N)nc2c(C#CC(C)(C)O)nc(O[C@@H](CN)c3ccccc3)cc21	11.6%	-0.28%	5.21%	-5.77%	6.16%	0.17%	1.12%	-1.56%	-0.33%	0.28%	1.13%	3.54%	28.6%	36.1%	79.8%	-2.74%	-0.29%	2.74%	1.49%	0.32%
NC(=O)c1sc(-n2cnc3cc(C(F)(F)F)ccc32)cc1OCc1ccccc1Br	6.44%	2.76%	1.99%	-2.05%	1.74%	2.24%	–	1.69%	2.38%	2.01%	-0.34%	2.13%	2.99%	-0.46%	-0.01%	0.18%	3.13%	-3.16%	-3.05%	1.7%
NS(=O)(=O)c1ccc(-c2ccc3c(NC(=O)C4CC4)n[nH]c3c2)cc1	-0.03%	1.35%	2.53%	2.31%	7.63%	7.91%	6%	3.47%	5.72%	0.67%	-0.07%	1.76%	6.23%	0.3%	1.37%	-1.65%	3.53%	2.16%	-4.76%	3.34%
COc1cccc(-n2ncc3c(N/N=C/c4ccncc4)ncnc32)c1	11.7%	3.38%	5.85%	4.8%	8.02%	4.98%	14.5%	7.39%	11.9%	1.99%	7.56%	29%	70%	1.64%	27.6%	7.06%	28.3%	11.5%	0.71%	8.97%
CCn1c(-c2nonc2N)nc2c(C#CC(C)(C)O)ncc(OCC3CCNCC3)c21	6.84%	2.17%	4.04%	-2.34%	-0.27%	-1.71%	3.89%	1.17%	-1.22%	-6.83%	-3.68%	5.04%	4.9%	2.92%	23.5%	-0.18%	4.4%	3.83%	1.52%	2.77%
COc1cc2c(cc1Nc1nc(Nc3ccsc3C(N)=O)c3cc[nH]c3n1)N(C(=O)CN(C)C)CCC2	81.6%	77.9%	86.8%	-0.88%	-1.8%	1.41%	0.97%	0.66%	2.61%	-1.12%	1.79%	7.89%	10.7%	-1.61%	1.49%	-1.64%	1.45%	-8.75%	-1.13%	–
CCn1c(-c2nonc2N)nc2c(C#CC(C)(C)O)ncc(OC[C@@H]3CCCN3)c21	0.7%	2.01%	4.12%	-0.74%	0.08%	-1.27%	0.8%	-3.24%	0.67%	2.54%	2.23%	1.47%	2.16%	1.39%	17.4%	-1%	-0.61%	-6.46%	-1.89%	-1.01%
Nc1nonc1-c1nc2cnccc2n1C1CCCCC1	1.83%	-2.28%	-1.92%	-7.32%	-4.22%	-6.69%	-0.47%	-2.79%	-2.23%	-1.75%	-1.15%	-0.56%	6.63%	-1%	4.33%	-0.01%	4.32%	3.29%	6.77%	-1.27%
NS(=O)(=O)c1ccc(N/C=C2\C(=O)Nc3ccc4ncsc4c32)cc1	13.1%	3.55%	7.01%	5.4%	32.8%	18.8%	53.3%	17.1%	56.7%	1.61%	5.81%	2.87%	21.6%	7.41%	50.6%	32.8%	79.5%	40.4%	41%	3.07%
Fc1ccc(-c2ncn(C3CCNCC3)c2-c2ccnc(Oc3ccccc3)n2)cc1	0.16%	1.02%	1.03%	-5.35%	-7.09%	-0.63%	-3.24%	-1.57%	-4.55%	-2.7%	-3.96%	1.86%	4.87%	1.35%	2.72%	-0.44%	0.52%	-4.18%	-4.41%	1.92%
